Results taken from PubChem BioAssay AID576 (NMMLSC, 2007).
Out of some 24,000 compounds screened, about 150 (0.62%) were called active. The full list was thinned out, with actives kept by preference. Values without a mark were called inactive.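 How the source made its calls: active means fluorescence ratio above 2.44, which is 1 plus 3 SD of all ratios; inconclusive means signal too bright to measure linearly, ratio around 10 or more; inactive means fluorescence ratio below 2.44.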

Experiment: intrinsic compound fluorescence with Jurkat cells – cell-based, flow cytometry, artefact control for VLA-4 allosteric ligand project, primary screen (AID 576);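 further: green fluorescence of cells measured with 488 nm excitation and 530 nm emission; tested at 10 µM compound in the well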
Conditions: compound autofluorescence, active compounds read high, 1 = vehicle-only cell background

Structure (SMILES)	fluorescence ratio
CCN(CC)CCNC(=O)C1c2ccccc2C(=O)N(C)C1c1cn(C)c2ccccc12 (stereo not drawn)	1.11
C=CCNC(=O)CSc1nc2sc(C)c(C)c2c(=O)[nH]1	1.07
Cc1ccc(C)c(N2CCN(C(=O)CCc3nc4ccccc4[nH]3)CC2)c1	1.04
CC(=O)N(CC1CCCO1)C1(C(=O)NC2CCCC2)CCCCC1 (stereo not drawn)	0.95
O=S1(=O)CCN2C(=N1)SC1=C2CCN(Cc2ccccc2)C1	0.99
Cc1nc(C)c2c(c1C(F)(F)F)-c1ccccc1C2(F)F	1.11
CCCCc1nc2c(=O)[nH]c3ccccc3c2o1	1.21
CCc1c(C)c2c(C)[nH]nc2oc1=O	1.2
CCOC(=O)C1CCN(C(=O)CC2C(=O)N(Cc3ccccc3)C(C)c3nc4ccccc4n32)CC1 (stereo not drawn)	1.02
COCCOC(=O)C1=C(C)NC(=O)CC1c1cc2c(cc1Br)OCO2 (stereo not drawn)	0.99
COCCn1c(=O)[nH]c2cc(C(=O)NCc3cccnc3)ccc2c1=O	1.03
Cc1ccc(S(=O)(=O)NCc2cn3ccsc3n2)c(C)c1	1.07
CCCNC(=O)C1CC(=O)N(c2ccc(OCC(=O)Nc3cccc(C)c3C)cc2)C1 (stereo not drawn)	1.03
CCN(CC(=O)Nc1ccc2c(c1)OCCO2)Cc1cc(=O)oc2cc(C)c(C)cc12	1.06
CCN(CC)CCCNC(=O)c1cc(-c2cccc(Cl)c2)on1	1.16
CCCS(=O)(=O)C(=C1Nc2ccccc2N1)S(=O)(=O)CCC	1.04
Cc1nc(SCC(=O)Nc2cc(C)on2)c2c3c(sc2n1)CCCC3	1.28
Cc1ccc(S(=O)(=O)NCCN2CCOCC2)cc1C	1.05
CCn1ncc(C2=NOC(C(=O)N3CCN(c4ccccc4)CC3)C2)c1C (stereo not drawn)	1.1
Cc1ccc(-c2cc(C(F)(F)F)n3nc(C(=O)N4CCCC4)cc3n2)cc1	1.02
CC(c1cccnc1)N(CCN(C)C)C(=O)Nc1ccc(Cl)c(Cl)c1 (stereo not drawn)	1.09
Cc1ccc(C)c(NS(=O)(=O)c2cc(Br)cnc2N)c1	1.02
O=C(Nc1ccccc1C(=O)N1CCOCC1)C1CCC(=O)N1C1CCCC1 (stereo not drawn)	1.04
Fc1ccc2nc(Nc3nc4c(s3)CCCC4)sc2c1	4.43 (active)
CCC(C)NC(=O)C1CCC(=O)N1Cc1ccc(C)cc1 (stereo not drawn)	0.99
CCOC(=O)c1ccc(NC(=O)Cn2nnc(-c3ccc(C)cc3)n2)cc1	1.04

Structure (SMILES)	fluorescence ratio
C=C1c2cc(CC)ccc2NC(=O)N1c1ccc(C)cc1	1.01
CCN1C(=O)/C(=C2/Sc3ccccc3N2CCCS(=O)(=O)O)SC1=S	1
Cc1ccc2c(c1)N(CCCC(=O)NCc1cccnc1)C(=O)CO2	1.05
CCOc1ccc(CNC(=O)C2CC(=O)N(C3CCCC3)C2)cc1OC (stereo not drawn)	0.92
CN1CCCc2cc(C#N)c(=O)[nH]c21	1
Cc1nc2c(-c3ccc(F)cc3)c(C)nn2c(C)c1CCC(=O)N1CCN(c2ccccn2)CC1	1.23
CC(=O)c1c(N2CCOCC2)nc(=S)n(Cc2ccccc2)c1C	1.3
COCCN1Cc2cccc(C(=O)Nc3ccccc3OC)c2C1=O	1.02
Cc1ccc(NC(=O)CCNS(=O)(=O)c2ccc3c(c2)oc(=O)n3C)cc1C	1.08
CCOC(=O)N1CCN(C(=O)c2cn(C)c3ccc(S(=O)(=O)N4CCCC4)cc3c2=O)CC1	1.07
COc1ccccc1-c1c(C)nn2c(C)c(C(C)=O)cnc12	0.98
CCOC(=O)c1cnc(-n2nc(C)cc2C)nc1Nc1cccc(C(C)=O)c1	1.06
O=C(Cn1nc(Cc2cccnc2)c2ccccc2c1=O)NCC1CCCO1 (stereo not drawn)	1.02
CCOc1ccc(N(CC(=O)NCc2ccc(OC)cc2)S(=O)(=O)c2c(C)noc2C)cc1	0.82
Cc1cc(N2C(=O)c3ccc(C(=O)NCc4ccccc4)cc3C2=O)no1	1.09
COCCNC(=O)CN1C(=O)CSc2ncccc21	1.05
Cn1c(=O)cc(SCC(=O)N2CCN(C(=O)c3ccco3)CC2)c2ccccc21	1.12
O=C1OC(NC(=O)c2ccccc2)C(N2CCOCC2)=C1Cl (stereo not drawn)	1.07
CCCOc1ccc(-c2nc(N)n[nH]2)cc1	1.01
Cc1cc(NC(=O)c2cc(-c3cccs3)on2)nn1Cc1ccc(Cl)cc1	1.05
COc1ccc(CCNS(=O)(=O)c2ccc(C(=O)NCc3ccco3)cc2)cc1OC	1.03
O=C(Nc1cccnc1)c1ccc2c(c1)OCO2	1.06
CCc1ccc(NC(=O)CSc2nc3ccccc3c(=O)n2CCN2CCOCC2)cc1	1.15
COc1cc2c(cc1OC)C(c1ccc(C)o1)CC(=O)N2 (stereo not drawn)	1
CCOC(=O)c1c(NC(=O)c2cccs2)sc(C)c1C	1.07
O=C(CC1N=C2c3ccccc3N=C(SCc3ccccc3Cl)N2C1=O)NCc1ccco1 (stereo not drawn)	1.18

Structure (SMILES)	fluorescence ratio
CCC1=C/C(=C\c2ccc3c(c2)OCO3)C(=O)S1	1.11
O=C(CN1CCN(CC(=O)Nc2ccc3c(c2)OCO3)CC1)Nc1ccc(F)cc1	0.97
Cn1c(=O)[nH]c(=O)c2c1nc(CN(Cc1ccccc1)Cc1ccccc1)n2CCN1CCOCC1	1.16
O=C(CN1CCOCC1)Nc1c2c(nc3c1CCC3)CCC2	0.96
CCOC(=O)C1CCN(C(=O)Cc2c(C(=O)O)[nH]c3ccccc23)CC1	1.09
O=C(Nn1cc(C(=O)N2CCN(c3ccccc3F)CC2)c2ccccc2c1=O)c1cnccn1	1.02
Cc1ccc(-n2nc3c(c2NC(=O)c2ccc4c(c2)OCO4)CSC3)c(C)c1	0.97
CCCOc1ccc(C2c3c(oc4cc(C)c(C)cc4c3=O)C(=O)N2CCCN2CCOCC2)cc1 (stereo not drawn)	0.94
CCOC(=O)N1CCN(CC(=O)c2ccc3c(c2)CCN3)CC1	0.99
COc1ccc(-c2nc(CS(=O)CC(=O)NCc3cccnc3)c(C)o2)cc1OC (stereo not drawn)	0.78
CCC1CCCCN1CCNS(=O)(=O)c1ccc2c(c1)CCN2C(C)=O (stereo not drawn)	1.02
CS(=O)(=O)c1ccc2nc(NC(=O)C3C4C=CC(C4)C3C(=O)O)sc2c1 (stereo not drawn)	1.05
COc1ccc(N2C(=O)CCC(C(=O)N(C)C3CCCCC3)C2c2ccc(OC)c(OC)c2)cc1 (stereo not drawn)	0.98
Fc1ccc2nc(N3CCCCC3)sc2c1	1.31
COc1ccc(-c2cc3ccc(OCc4nn[nH]n4)cc3oc2=O)cc1	1.09
O=c1c2ccccc2[nH]c(=S)n1CCN1CCC(=C(c2ccc(F)cc2)c2ccc(F)cc2)CC1	1.02
c1cnn(-c2cc(N3CCOCC3)ncn2)c1	1.1
COC(=O)C(C)Sc1nc2c(c(=O)n(C)c(=O)n2C)n1Cc1cccc(C)c1 (stereo not drawn)	1.09
CCn1cc(C(=O)NC2CCCCCC2)c(=O)c2cc(S(=O)(=O)N3CCCCC3)ccc21	1.18
COc1cccc(Nc2nnc(SCC(=O)N3CC(C)OC(C)C3)s2)c1 (stereo not drawn)	1.02
COC(=O)C1=C(C)OC(N)=C(C#N)C1c1cc(OC)ccc1OC (stereo not drawn)	1.05
Cc1ccc(NC(=O)C2CCCN(S(=O)(=O)c3c(C)noc3C)C2)c(C)c1 (stereo not drawn)	1.07
COc1ccccc1NC1=NC2(CCCC2)N=C(N)N1	1.04
CCOC(=O)n1c(SCC(=O)N(CC)CC)nc2ccccc21	0.99
COCCNC(=O)c1snc2ccc(Cl)cc12	1
CCOc1ccc(Cn2nnc(C(=O)NCc3ccccc3)c2N)cc1	1.02

Structure (SMILES)	fluorescence ratio
CCOC(=O)c1ccc(CS(=O)c2ccc(Cl)cc2)o1 (stereo not drawn)	1.08
Cc1ccc(CNC(=O)CN2CCN(Cc3ccc(Cl)cc3)C2=O)cc1	1.03
O=C(CN1CCN(c2ccc(F)cc2)CC1)Nc1cccc(C(F)(F)F)c1	0.96
CCOC(=O)N1CCC(NC(=O)CCc2cn(C)c3ccccc23)CC1	0.96
Cc1oc(C)c(C(=O)NCCCC(=O)O)c1C(=O)NCCCC(=O)O	1.08
CCOC(=O)c1sc(=S)n(-c2cccc(OC)c2)c1N	1.14
O=C(CCn1c(=O)oc2ccccc21)Nc1ccon1	1.03
CCOC(=O)N1CCC(O)(c2cc(C)c(C)cc2C)CC1	0.98
O=S(=O)(O)CCN1CCOCC1	1.09
CCCCC(=O)N(c1ccc(OC)cc1)C1C=CS(=O)(=O)C1 (stereo not drawn)	1.03
CCS(=O)(=O)N1CCCC(C(=O)NCc2ccc(C)cc2)C1 (stereo not drawn)	0.99
CCOC(=O)c1sc(=S)n2c1[nH]c(=O)c1ccc(C(=O)OC)cc12	1.2
CC(C)C[C@H](NC(=O)[C@@H]1O[C@H]1C(=O)O)C(=O)NCCCCN=C(N)N	0.97
COc1cccc(-c2nc3n(n2)C(c2ccccc2Cl)C(C(N)=O)=C(C)N3)c1 (stereo not drawn)	1.01
COCCCNC(=O)CCc1nc2cccnc2n1Cc1ccc(OC)cc1	1.04
O=C(O)CC(c1ccccc1)n1cnnn1 (stereo not drawn)	0.92
COc1ccc(CCN(Cc2cc3cccc(C)c3[nH]c2=O)C(=O)N2CCCC2)cc1OC	1.08
CC(C)NC(=O)CCCn1c(=S)[nH]c2cc3c(cc2c1=O)OCO3	1.14
O=C(O)C1CCCN(S(=O)(=O)c2cccc3cccnc23)C1 (stereo not drawn)	0.95
CCCCn1c(CN2CCN(CCO)CC2)nc2ccccc21	1.04
COc1ccc(C2C(C(=O)N3CCN(c4ccc(OC)cc4)CC3)c3ccccc3C(=O)N2C)cc1 (stereo not drawn)	1.1
COc1ccc(C2/C(=C(/O)c3ccccc3)C(=O)C(=O)N2c2ncccn2)cc1OC (stereo not drawn)	0.98
Cc1ccc2cccc(O)c2[n+]1[O-]	1.03
C=CCOC(=O)C1=C(C)OC(N)=C(C#N)C1c1ccc(F)cc1 (stereo not drawn)	1.25
Cc1c(C(=O)NCCN2CCOCC2)sc2nc(-c3ccc(F)cc3)cn12	1.22
